aSyn UTR act: Activators via SNCA 5'UTR binding, MLPCN; alpha-synuclein 5'UTR reporter, activators screen; activity score, % (tested at 7.5 µM), hits read low; hit rate 7.1% among 300,000; AID 1814, 2009; in the data active = activity score below about -60%
The depositor's hits bear a star. A selection follows.

SMILES	aSyn UTR act
CCOC(=O)c1ccc(Nc2nc(-c3cccnc3)nc3ccccc23)cc1	-103*
CCOC(=O)c1oc2ccc(/C=N/O)c(Cl)c2c1C	-140*
O=C(c1ccco1)N1CCN(c2ccc(N3CCCCC3)nn2)CC1	-133*
Cc1ccc(COc2cccc(/C=N/NC(=O)c3nnn(-c4nonc4N)c3C)c2)cc1	-152*
CCCCOc1ccc(N2C(=O)CC(N(O)c3ccccc3)C2=O)cc1 (configuration not stated)	-85*
COc1ccc2nc(N3CCCCC3)c(C#N)cc2c1	-110*
Fc1cccc(Nc2ncnc3c2cnn3-c2ccccc2)c1	-173*
Clc1cccc(Nc2ncnc3c2cnn3-c2ccccc2)c1	-86*
Oc1ccc(N=Cc2ccc(OCc3ccccc3)cc2)cc1	-92*
COc1cc(Cl)ccc1OCc1cc(C(=O)N2CCCC(OC)C2)no1 (configuration not stated)	-148*
N=c1scc(-c2ccccc2)n1/N=C/c1ccco1	-220*
Cn1cccc1/C=C1\SC(=O)N(c2ccccc2)C1=O	-115*
O=C1/C(=C/c2cccnc2)Oc2cc(OS(=O)(=O)c3ccccc3)ccc21	-82*
COc1ccccc1-c1cc(C(=O)NCCc2ccccc2)no1	-114*
O=C(CCN1C(=O)/C(=C/c2ccccc2Cl)SC1=S)NC1C=CS(=O)(=O)C1 (configuration not stated)	-71*
Cc1ccnc(Nc2nc(-c3ccc(O)cc3)cs2)c1	-232*
CC(=O)n1c2c(c3ccccc31)OC(N)=C(C#N)C2c1ccc(C(C)C)cc1 (configuration not stated)	-118*
COCCCN=C1NN=C(c2cc(C)n(Cc3ccco3)c2C)CS1	94
O=C(Nc1nccs1)c1sc2ccccc2c1Cl	53
C/C(=N\Nc1ccccc1[N+](=O)[O-])c1ccccc1O	-221*
CC(=O)Oc1ccc(-c2nc(-c3cccnc3)no2)cc1	-93*
COc1ccccc1/C=C/c1nc(C#N)c(N(C)C)o1	-196*
CC(C)(C)c1ccc(-c2nc(NCc3cccnc3)c3ccccc3n2)cc1	-96*
Cc1nc(-c2ccccc2)nn1-c1ccc([N+](=O)[O-])cc1	-87*
COc1cccc(-c2nc3ccc([N+](=O)[O-])cc3o2)c1	-120*
SMILES	aSyn UTR act
CCc1nnc(NC(=O)Nc2ccc(OC)cc2)s1	-162*
CCOn1c(=O)c(-c2cc3ccccc3o2)[n+]([O-])c2ccccc21	-117*
COC(=O)Oc1ccc(/C=C/C(=O)OC(C)C)cc1OC(=O)OC	-127*
CCOC(=O)C(=O)Nc1nc(-c2ccc3c(c2)CCN3C(=O)C2CC2)c(C)s1	-76*
O=C(NCC1CCCO1)c1ccc2c3n(nc2c1)-c1ccccc1CO3 (configuration not stated)	-103*
CCCOc1ccc(N2C(=O)CC(SCCN)C2=O)cc1 (configuration not stated)	-71*
O=C(COc1cc(Cl)ccc1Cl)Nc1ccc2c(c1)CCC2	-64*
COc1ccc(C(=O)NC(=O)Nc2ncccc2C)cc1	-139*
Oc1c(N=NC(=S)Nc2ccccc2F)c2ccccc2n1Cc1ccccc1	72
Cc1ccc(OCc2nc(-c3ccccc3)no2)c(C)c1	-212*
CC(C)Cc1ccc(/C=C/C(=O)N2CCCCC2)cc1	-121*
CC1CCCC(C)N1C(=O)CSc1nc2ccccc2s1 (configuration not stated)	-99*
CCN(CC)CC(=O)Nc1scc2c1c(=O)oc1ccccc12	-124*
CCc1nc2oc3ccccc3c(=O)c2c(=O)n1-c1ccccc1	-315*
CCCNC(=O)c1noc2c1CCc1cc(OC)ccc1-2	-71*
CCC(C)(C)C1CCC(=NNc2nc3ccccc3[nH]2)CC1 (configuration not stated)	-69*
COc1ccc(C(=O)/C=C/c2cccs2)c(OC(=O)c2cccc([N+](=O)[O-])c2)c1	-366*
O=C(O)C1CCC(c2ccc(-c3ccccc3)cc2)CC1 (configuration not stated)	-84*
Cc1ccccc1/C=N/Nc1nc2ccccc2c(=O)n1O	-129*
N#Cc1ccccc1NC(=O)c1ccc2c(c1)OCCO2	-94*
CC(C)c1ccc(/C=N/Nc2ccc(C(=O)O)cc2)cc1	85
Cc1ccc(NC(=S)Nc2ccccn2)cc1C	-112*
O=C(CCNc1ccccc1)c1ccc2c(c1)OCO2	-193*
N#C/C(=C(/O)c1ccco1)c1nc2ccccc2s1	-128*
Cc1ccc(-c2nnc(-c3cccc(NC(=O)c4cccs4)c3)o2)cc1	-94*
SMILES	aSyn UTR act
Oc1ccccc1-c1csc(-c2ccccc2)n1	-122*
CC(C)(C)c1nnc(N/N=C/c2ccccc2O)n(N)c1=O	110
Cc1ccc(C(=O)O/N=C(\N)c2cccc([N+](=O)[O-])c2)cc1	-218*
COc1ccc(C(=O)/C=C/Nc2cc(C)on2)c(OC)c1	-72*
CCC(=O)NCCc1nc2cc(NC(=O)c3ccc(Cl)cc3)ccc2n1C	-175*
CCOC(=O)c1snc(C(=O)NC2CCCCC2)c1N	-150*
COC(=O)C1C(=O)c2c([nH]c(C(=O)OC3CCCC3C)c2C)CC1C (configuration not stated)	-168*
Cc1ccc(Cn2ccc(=O)c(Cc3c(Cl)cccc3Cl)c2C)cc1	51
C#CCN1C(=O)S/C(=C\c2ccc(-c3ccc(Cl)c(C(=O)O)c3)o2)C1=O	-93*
O=C(Nc1nnc(-c2ccccc2F)s1)C1CCCO1 (configuration not stated)	-181*
Cc1ccccc1Cn1cc(NC(=O)c2noc(C(C)C)c2[N+](=O)[O-])cn1	106
O=C(Nc1cccc(Cl)c1)Nc1ccc2c(c1)OCO2	-159*
CCCCCCC(=O)Nc1ccc(Br)cn1	-62*
CC1CCN(c2nc3ccc(C(=O)O)cc3s2)CC1	106
Cc1cc(N2CCOCC2)nc2ccc(NC(=O)CCC(=O)N3CCC(C)CC3)cc12	-105*
Cc1ccc(NC(=O)CCCc2ccccc2)c([N+](=O)[O-])c1	-76*
COC(=O)Cn1ncc2c(C)n(Cc3ccccc3)c(C)c2c1=O	-123*
Cc1ccc(-n2c(C(C)C)nc3oc4ccccc4c(=O)c3c2=O)cc1	-111*
O=C(NCC1CCCO1)c1ccc2nc(N3CCCCC3)sc2c1 (configuration not stated)	-194*
CSCCNC(=O)c1ccc(C(C)(C)C)cc1	-84*
Cc1c(Cl)cccc1Nc1nc(N)nc(CSc2ncccn2)n1	-77*
O=[N+]([O-])c1cccc(/C=N/Nc2cc(N3CCOCC3)ncn2)c1	-90*
O=C(Nc1cccnc1)Nc1ccccc1Cl	-72*
CCN(CC)CCn1c2ccccc2c2cnc(N)c(C#N)c21	-655*
CCN(CC(=O)c1c(N)n(C)c(=O)n(C)c1=O)c1cccc2ccccc12	-72*
SMILES	aSyn UTR act
COc1ccccc1/C=N/NC(=O)c1csc(C)c1C	-78*
O=C(NCCCc1ccccc1)c1ccc(Br)o1	-62*
COc1ccccc1N1CCN(C(=O)CSc2ccccc2)CC1	-82*
Cc1ccc(C#N)c(SCc2nnc(-c3ccc(Cl)cc3)o2)n1	90
COc1cccc(-c2ccnc3[nH]n(-c4ccccc4)c(=O)c23)c1	-76*
CCc1ccc(OCC(=O)Nc2ccncc2)c(Br)c1	-442*
